Each compound was assayed on WHIM30 (cells of a triple-negative basal-like breast cancer xenograft) (assay: cell viability of combination (% of vehicle); higher = less cytotoxic). Details: 1 µM; 72 h; partner dose: 10 nM.
Procedure: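 PDX cells were treated for 72 h with each drug at 1 µM plus carfilzomib (10 nM; 100 nM for WHIM2). Luciferase viability is expressed as percent of vehicle.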

| SMILES | cell viability of combination |
| --- | --- |
| C=CC(=O)N1CCC(Oc2cc3c(Nc4ccc(Cl)c(Cl)c4F)ncnc3cc2OC)CC1 [Poziotinib] + CC(C)C[C@H](NC(=O)[C@H](CCc1ccccc1)NC(=O)CN1CCOCC1)C(=O)N[C@@H](Cc1ccccc1)C(=O)N[C@@H](CC(C)C)C(=O)[C@@]1(C)CO1 [Carfilzomib] | 8.92 |
| Cl.OC(c1cc(C(F)(F)F)nc2c(C(F)(F)F)cccc12)C1CCCCN1 (stereo not given) [Mefloquine hydrochloride] + CC(C)C[C@H](NC(=O)[C@H](CCc1ccccc1)NC(=O)CN1CCOCC1)C(=O)N[C@@H](Cc1ccccc1)C(=O)N[C@@H](CC(C)C)C(=O)[C@@]1(C)CO1 [Carfilzomib] | 20.3 |
| CC[C@@H]1/C=C(\C)C[C@H](C)C[C@H](OC)[C@H]2O[C@@](O)(C(=O)C(=O)N3CCCC[C@H]3C(=O)O[C@H](/C(C)=C/[C@@H]3CC[C@H](Cl)[C@H](OC)C3)[C@H](C)[C@@H](O)CC1=O)[C@H](C)C[C@@H]2OC [Pimecrolimus] + CC(C)C[C@H](NC(=O)[C@H](CCc1ccccc1)NC(=O)CN1CCOCC1)C(=O)N[C@@H](Cc1ccccc1)C(=O)N[C@@H](CC(C)C)C(=O)[C@@]1(C)CO1 [Carfilzomib] | 11.7 |
| CCOC(=O)C1=C(COCCN)NC(C)=C(C(=O)OC)C1c1ccccc1Cl.O=S(=O)(O)c1ccccc1 (stereo not given) [Amlodipine Besylate] + CC(C)C[C@H](NC(=O)[C@H](CCc1ccccc1)NC(=O)CN1CCOCC1)C(=O)N[C@@H](Cc1ccccc1)C(=O)N[C@@H](CC(C)C)C(=O)[C@@]1(C)CO1 [Carfilzomib] | 16.5 |
| Cc1ccc(C(=O)N(CCCN)C(c2nc3cc(Cl)ccc3c(=O)n2Cc2ccccc2)C(C)C)cc1 (stereo not given) + CC(C)C[C@H](NC(=O)[C@H](CCc1ccccc1)NC(=O)CN1CCOCC1)C(=O)N[C@@H](Cc1ccccc1)C(=O)N[C@@H](CC(C)C)C(=O)[C@@]1(C)CO1 [Carfilzomib] | 19.6 |
| CC(O)C(=O)O.CC(O)C(=O)O.CN1CCN(c2ccc3c(c2)NC(=C2C(=O)N=c4cccc(F)c4=C2N)N3)CC1 [Dovitinib Dilactic acid] + CC(C)C[C@H](NC(=O)[C@H](CCc1ccccc1)NC(=O)CN1CCOCC1)C(=O)N[C@@H](Cc1ccccc1)C(=O)N[C@@H](CC(C)C)C(=O)[C@@]1(C)CO1 [Carfilzomib] | 32.1 |
| C#Cc1cccc(Nc2ncnc3cc(OCCOC)c(OCCOC)cc23)c1 [Erlotinib] + CC(C)C[C@H](NC(=O)[C@H](CCc1ccccc1)NC(=O)CN1CCOCC1)C(=O)N[C@@H](Cc1ccccc1)C(=O)N[C@@H](CC(C)C)C(=O)[C@@]1(C)CO1 [Carfilzomib] | 27.4 |
| CN1CCN(CCOc2cc(OC3CCOCC3)c3c(Nc4c(Cl)ccc5c4OCO5)ncnc3c2)CC1 [Saracatinib (AZD0530)] + CC(C)C[C@H](NC(=O)[C@H](CCc1ccccc1)NC(=O)CN1CCOCC1)C(=O)N[C@@H](Cc1ccccc1)C(=O)N[C@@H](CC(C)C)C(=O)[C@@]1(C)CO1 [Carfilzomib] | 21.1 |
| CC(C)CC(NC(=O)CNC(=O)c1cc(Cl)ccc1Cl)B(O)O (stereo not given) + CC(C)C[C@H](NC(=O)[C@H](CCc1ccccc1)NC(=O)CN1CCOCC1)C(=O)N[C@@H](Cc1ccccc1)C(=O)N[C@@H](CC(C)C)C(=O)[C@@]1(C)CO1 [Carfilzomib] | 9.5 |
| COc1cccc2c1C(=O)c1c(O)c3c(c(O)c1C2=O)C[C@@](O)(C(C)=O)C[C@@H]3O[C@H]1C[C@H](N)[C@H](O)[C@H](C)O1.Cl [Daunorubicin HCl] + CC(C)C[C@H](NC(=O)[C@H](CCc1ccccc1)NC(=O)CN1CCOCC1)C(=O)N[C@@H](Cc1ccccc1)C(=O)N[C@@H](CC(C)C)C(=O)[C@@]1(C)CO1 [Carfilzomib] | 4.41 |
| CCc1cnn2c(NCc3ccc[n+]([O-])c3)cc(N3CCCCC3CCO)nc12 (stereo not given) + CC(C)C[C@H](NC(=O)[C@H](CCc1ccccc1)NC(=O)CN1CCOCC1)C(=O)N[C@@H](Cc1ccccc1)C(=O)N[C@@H](CC(C)C)C(=O)[C@@]1(C)CO1 [Carfilzomib] | 7.14 |
| O=C(NN=Cc1ccc([N+](=O)[O-])o1)c1ccc(O)cc1 [Nifuroxazide] + CC(C)C[C@H](NC(=O)[C@H](CCc1ccccc1)NC(=O)CN1CCOCC1)C(=O)N[C@@H](Cc1ccccc1)C(=O)N[C@@H](CC(C)C)C(=O)[C@@]1(C)CO1 [Carfilzomib] | 12.5 |
| CC(C)c1nc(N(C)S(C)(=O)=O)nc(-c2ccc(F)cc2)c1C=CC(O)CC(O)CC(=O)[O-].CC(C)c1nc(N(C)S(C)(=O)=O)nc(-c2ccc(F)cc2)c1C=CC(O)CC(O)CC(=O)[O-].[Ca+2] (stereo not given) [Rosuvastatin Calcium] + CC(C)C[C@H](NC(=O)[C@H](CCc1ccccc1)NC(=O)CN1CCOCC1)C(=O)N[C@@H](Cc1ccccc1)C(=O)N[C@@H](CC(C)C)C(=O)[C@@]1(C)CO1 [Carfilzomib] | 19.6 |
| O=C(C=Cn1cnc(-c2cc(C(F)(F)F)cc(C(F)(F)F)c2)n1)NNc1cnccn1 + CC(C)C[C@H](NC(=O)[C@H](CCc1ccccc1)NC(=O)CN1CCOCC1)C(=O)N[C@@H](Cc1ccccc1)C(=O)N[C@@H](CC(C)C)C(=O)[C@@]1(C)CO1 [Carfilzomib] | 5.58 |
| CNC(=O)c1cc(Oc2ccc(NC(=O)Nc3ccc(Cl)c(C(F)(F)F)c3)cc2)ccn1.Cc1ccc(S(=O)(=O)O)cc1 [Sorafenib Tosylate] + CC(C)C[C@H](NC(=O)[C@H](CCc1ccccc1)NC(=O)CN1CCOCC1)C(=O)N[C@@H](Cc1ccccc1)C(=O)N[C@@H](CC(C)C)C(=O)[C@@]1(C)CO1 [Carfilzomib] | 19.5 |
| COc1cc2c(Nc3ccc(Br)cc3F)ncnc2cc1OCC1CCN(C)CC1 [Vandetanib (ZD6474)] + CC(C)C[C@H](NC(=O)[C@H](CCc1ccccc1)NC(=O)CN1CCOCC1)C(=O)N[C@@H](Cc1ccccc1)C(=O)N[C@@H](CC(C)C)C(=O)[C@@]1(C)CO1 [Carfilzomib] | 15.1 |
| Clc1ccc(COC(Cn2ccnc2)c2ccc(Cl)cc2Cl)cc1.O=[N+]([O-])O (stereo not given) [Econazole nitrate] + CC(C)C[C@H](NC(=O)[C@H](CCc1ccccc1)NC(=O)CN1CCOCC1)C(=O)N[C@@H](Cc1ccccc1)C(=O)N[C@@H](CC(C)C)C(=O)[C@@]1(C)CO1 [Carfilzomib] | 17.7 |
| CNCCC(Oc1ccc(C(F)(F)F)cc1)c1ccccc1.Cl (stereo not given) [Fluoxetine HCl] + CC(C)C[C@H](NC(=O)[C@H](CCc1ccccc1)NC(=O)CN1CCOCC1)C(=O)N[C@@H](Cc1ccccc1)C(=O)N[C@@H](CC(C)C)C(=O)[C@@]1(C)CO1 [Carfilzomib] | 16.3 |
| COC(=O)C1=C(C)NC(C)=C(C(=O)OC2CCCN(Cc3ccccc3)C2)C1c1cccc([N+](=O)[O-])c1.Cl (stereo not given) [Benidipine HCl] + CC(C)C[C@H](NC(=O)[C@H](CCc1ccccc1)NC(=O)CN1CCOCC1)C(=O)N[C@@H](Cc1ccccc1)C(=O)N[C@@H](CC(C)C)C(=O)[C@@]1(C)CO1 [Carfilzomib] | 13.6 |
| CNCCCC12CCC(c3ccccc31)c1ccccc12.Cl [Maprotiline HCl] + CC(C)C[C@H](NC(=O)[C@H](CCc1ccccc1)NC(=O)CN1CCOCC1)C(=O)N[C@@H](Cc1ccccc1)C(=O)N[C@@H](CC(C)C)C(=O)[C@@]1(C)CO1 [Carfilzomib] | 16 |

Reference: the supplement of paper PMC6992640
